Measurements published in the supplement of paper PMC8728848.
This is one part of a sample in which the strongest signals are shown more often than they occur.

Experiments:
Assay in all cases: glycan array binding signal (z-score within array); higher = stronger binding
Conditions in all cases: glycan notation: IUPAC condensed, linker removed
[1] = molecular target: Fuc(a1-2)Gal(b1-3)GlcNAc(b1-2)Man(a1-3)[Fuc(a1-2)Gal(b1-3)GlcNAc(b1-2)Man(a1-6)]Man(b1-4)GlcNAc(b1-4)[Fuc(a1-6)]GlcNAc
In short: (§1)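 From the Consortium for Functional Glycomics database, 3228 arrays were curated, keeping only those whose protein sequence was available. Binding is given as a within-array Z-score averaged across arrays sharing a protein sequence and across linkers. Negative Z-scores can be read as non-binding.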

[2] = molecular target: Fuc(a1-2)Gal(b1-3)GlcNAc(b1-3)[Gal(b1-4)GlcNAc(b1-6)]Gal(b1-4)Glc
In short: as §1

[3] = molecular target: Fuc(a1-2)Gal(b1-3)[Fuc(a1-4)]GlcNAc
In short: as §1

[4] = molecular target: Fuc(a1-2)Gal(b1-3)[Fuc(a1-4)]GlcNAc(b1-2)Man(a1-3)[Fuc(a1-2)Gal(b1-3)[Fuc(a1-4)]GlcNAc(b1-2)Man(a1-3)]Man(b1-4)GlcNAc(b1-4)GlcNAc
In short: as §1

[5] = molecular target: Fuc(a1-2)Gal(b1-4)GlcNAc(b1-6)GalNAc
In short: as §1

[6] = molecular target: Fuc(a1-2)Gal3S(b1-4)GlcNAc
In short: as §1

[7] = molecular target: Fuc(a1-2)[Gal(a1-3)]Gal(b1-3)GalNAc(b1-3)Gal(a1-4)Gal(b1-4)Glc
In short: as §1

[8] = molecular target: Fuc(a1-2)[Gal(a1-3)]Gal(b1-3)GlcNAc
In short: as §1

[9] = molecular target: Fuc(a1-2)[Gal(a1-3)]Gal(b1-3)GlcNAc(b1-6)GalNAc
In short: as §1

[10] = molecular target: Fuc(a1-2)[Gal(a1-3)]Gal(b1-4)[Fuc(a1-3)]GlcNAc(b1-3)GalNAc
In short: as §1

[11] = molecular target: Fuc(a1-3)[Gal(b1-4)]GlcNAc(b1-2)Man(a1-3)[Fuc(a1-3)[Gal(b1-4)]GlcNAc(b1-2)Man(a1-6)]Man(b1-4)GlcNAc(b1-4)GlcNAc
In short: as §1

[12] = molecular target: Fuc(a1-3)[Gal(b1-4)]GlcNAc(b1-3)Gal(b1-4)[Fuc(a1-3)]GlcNAc
In short: as §1

[13] = molecular target: Fuc(a1-3)[Gal(b1-4)]GlcNAc(b1-6)GalNAc
In short: as §1

[14] = molecular target: Fuc(a1-3)[Gal(b1-4)]GlcNAc6S
In short: as §1

[15] = molecular target: Gal(a1-3)Gal(b1-3)GlcNAc(b1-6)GalNAc
In short: as §1

[16] = molecular target: Gal(a1-3)Gal(b1-4)GlcNAc(b1-2)Man(a1-3)[Gal(a1-3)Gal(b1-4)GlcNAc(b1-2)Man(a1-6)]Man(b1-4)GlcNAc(b1-4)GlcNAc
In short: as §1

[17] = molecular target: Gal(b1-3)GlcNAc(b1-2)Man(a1-3)[Gal(b1-3)GlcNAc(b1-2)Man(a1-6)]Man(b1-4)GlcNAc(b1-4)GlcNAc
In short: as §1

[18] = molecular target: Gal(b1-3)GlcNAc(b1-2)Man(a1-3)[Gal(b1-3)GlcNAc(b1-2)Man(a1-6)]Man(b1-4)GlcNAc(b1-4)[Fuc(a1-6)]GlcNAc
In short: as §1

[19] = molecular target: Gal(b1-3)GlcNAc(b1-3)Gal(b1-4)GlcNAc
In short: as §1

[20] = molecular target: Gal(b1-3)GlcNAc(b1-3)Gal(b1-4)GlcNAc(b1-2)Man(a1-3)[Gal(b1-3)GlcNAc(b1-3)Gal(b1-4)GlcNAc(b1-2)Man(a1-6)]Man(b1-4)GlcNAc(b1-4)GlcNAc
In short: as §1

[21] = molecular target: Gal(b1-3)GlcNAc(b1-6)Gal(b1-4)GlcNAc
In short: as §1

[22] = molecular target: Gal(b1-3)GlcNAc(b1-6)[Gal(b1-3)]GalNAc
In short: as §1

[23] = molecular target: Gal(b1-3)[Fuc(a1-4)]GlcNAc(b1-6)GalNAc
In short: as §1

[24] = molecular target: Gal(b1-4)GlcNAc(b1-3)Gal(b1-3)GalNAc
In short: as §1

[25] = molecular target: Gal(b1-4)GlcNAc(b1-3)Gal(b1-4)GlcNAc(b1-2)Man(a1-3)[Gal(b1-4)GlcNAc(b1-3)Gal(b1-4)GlcNAc(b1-2)Man(a1-6)]Man(b1-4)GlcNAc(b1-4)GlcNAc
In short: as §1

[26] = molecular target: Gal(b1-4)GlcNAc(b1-3)Gal(b1-4)GlcNAc(b1-2)Man(a1-3)[Gal(b1-4)GlcNAc(b1-3)Gal(b1-4)GlcNAc(b1-2)Man(a1-6)]Man(b1-4)GlcNAc(b1-4)[Fuc(a1-6)]GlcNAc
In short: as §1

B1: PX9937B-bvu-524-33-524 (Bacteroides vulgatus) (protein)
chain: GTAYWKNPDQFTAFNTGLHALLREKSYNFFLLGEPRADIYGDNPIGGEASQGMERLPFNTINKENVGISNYGDMYKIINQINQMIAKTTETTILTEATQNYYLGEAYGMRAYLYFHLLRSWGDVVLYLDYTEGQNLDLSNITKGVSPATEVMEQIKKDIQASENAFGSDYSFKLGRHFWSAAATQMLKGEAYLWSGRQMNGGNSDYTIAKNAFENVKKADVGLVTSSFKDIFSFENKKNKEMIFTIHNGKDEYEMWGGYYRMRLIPAQDKMVKIYCDENGNSFVGTPDAQLNGLTQLQVRREFYFKGFRNNDTRWTTSLKAVYKKDAQGVVSYFGPITYKFQGTMLEGGSTRSFLDDFPIYRYADCLLQLAMAKVLLGEDPTEEINAVRERAYGSKYFNEHKAEIAYPNDNDPEFYTDNKWMKPDNAGALEAILKERLREFMFEGKRWYDIRLLGWDYVHQYSSAEQSRLLWPIDAGTLTNNSALKQTPGYE
glycan array binding signal (z-score) [1]: -0.232 | glycan array binding signal (z-score) [2]: -0.284 | glycan array binding signal (z-score) [3]: -0.457 | glycan array binding signal (z-score) [4]: -0.154 | glycan array binding signal (z-score) [5]: -0.136 | glycan array binding signal (z-score) [6]: -0.476 | glycan array binding signal (z-score) [7]: 0.046 | glycan array binding signal (z-score) [8]: -0.275 | glycan array binding signal (z-score) [9]: -0.124 | glycan array binding signal (z-score) [10]: -0.416 | glycan array binding signal (z-score) [11]: 1.23 | glycan array binding signal (z-score) [12]: -0.277 | glycan array binding signal (z-score) [13]: 2.69 | glycan array binding signal (z-score) [14]: 0.219 | glycan array binding signal (z-score) [15]: 6.13 | glycan array binding signal (z-score) [16]: 2.91 | glycan array binding signal (z-score) [17]: -0.057 | glycan array binding signal (z-score) [18]: 0.088 | glycan array binding signal (z-score) [19]: -0.228 | glycan array binding signal (z-score) [20]: 12.8 | glycan array binding signal (z-score) [21]: -0.085 | glycan array binding signal (z-score) [22]: 7.68 | glycan array binding signal (z-score) [23]: -0.019 | glycan array binding signal (z-score) [24]: -0.08 | glycan array binding signal (z-score) [25]: 2.05 | glycan array binding signal (z-score) [26]: 1.48
